Hits are enriched below; roughly 2.4% of the tested compounds scored in any of these assays.
Cruzain noTriton = blocks cruzain activity in detergent-free assay | purified cruzain, Z-FR-AMC fluorescence, no detergent | P25779 | 200,000 compounds, 2.3% hits | Potency, µM, inactives show max response, negative = inhibition, most hits filed as inhibitors;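 note: plate controls were enzyme without inhibitor for no effect and buffer without enzyme for full effect; nearly all actives have a fitted effect of over 40% in size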
Target sequence (P25779 123-467 limits assumed): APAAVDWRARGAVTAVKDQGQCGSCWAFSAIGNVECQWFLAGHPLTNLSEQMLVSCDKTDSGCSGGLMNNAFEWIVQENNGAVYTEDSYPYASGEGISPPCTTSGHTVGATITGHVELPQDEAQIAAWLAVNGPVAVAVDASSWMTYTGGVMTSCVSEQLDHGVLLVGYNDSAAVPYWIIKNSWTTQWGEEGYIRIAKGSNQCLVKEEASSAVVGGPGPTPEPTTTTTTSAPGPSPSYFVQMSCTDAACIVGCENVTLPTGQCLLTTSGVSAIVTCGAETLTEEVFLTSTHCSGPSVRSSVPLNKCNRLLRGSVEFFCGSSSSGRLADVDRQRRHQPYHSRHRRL
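Detergent-free condition (0.00005% Triton X-100) in acetate buffer pH 5.5 with DTT. 1.5 nM enzyme and compound were pre-mixed 15 min, then 2 uM Z-FR-AMC substrate added; reaction progress from fluorescence change between first and third reads (60 s).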
Cruzain Triton = blocks cruzain activity in presence of Triton detergent; Potency, µM, without a hit: max response, negative = inhibition, actives largely listed as inhibitors; P25779; purified cruzain, Z-FR-AMC fluorescence, 0.01% Triton; AID 1478; 200,000 compounds, 0.43% hits;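 note: plate controls were neutral wells for no effect and buffer without enzyme for full effect; nearly all actives have a fitted effect of over 40% in size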
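Enzyme 1.5 nM, Z-FR-AMC 2 uM, NaOAc 100 mM pH 5.5, DTT 5 mM, Triton X-100 0.01%; 15 min RT compound preincubation; kinetic ex360/em450, 60 s delta.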
* hit, by the source's call; ? = inconclusive. Calls come from the whole dose curve; as a rule, active = well fitted curve in the direction sought with a large enough effect; inconclusive = small, poorly fitted or top-dose-only effect, or another doubt; inactive = no such curve, though single readings can be large; an effect the other way counts as inactive or inconclusive. Potency is the fitted concentration of half-maximal effect.

SMILES | Cruzain noTriton | Cruzain Triton
Cc1ccc(NC(=O)Cn2c(=O)n(Cc3ccc4c(c3)OCO4)c(=O)c3ccccc32)cc1 | 4.6% | -2.6%
Cc1sc(NC(=O)/C=C/c2ccc(C(C)C)cc2)c(C#N)c1C | 25.1µM* | 1.3%
CCOC(=O)c1cc(OC(=O)c2cc(OC)cc(OC)c2)n(-c2ccccc2)n1 | 11.9% | -5.3%
CC(C)c1ccc(CNc2nc(-c3ccco3)nn2S(=O)(=O)c2ccc3ccccc3c2)cc1 | 10µM* | 0.2%
CC(=O)c1ccc(S(=O)(=O)Nc2ccc(-c3cn4c(C)csc4n3)cc2)cc1 | 25.1µM* | -3.5%
Cc1cccc(N2CCN(C(=O)c3ccc(Cl)c(S(=O)(=O)NCc4ccco4)c3)CC2)c1C | -10.8% | -4.6%
CCn1c(=O)cc(OCC(=O)N(C)c2ccc(OC)cc2)c2ccccc21 | -8.5% | 1.9%
Cc1cc(=O)oc2cc(NC(=O)c3cc4ccccc4o3)ccc12 | 10µM* | 2.2%
CCCC(=O)C1=C(c2ccc(C)cc2)N(C(=O)CCC)n2cnnc2S1 | 7.3% | -11.7%
Cc1cccc(C(=O)Nc2ccc(C(=O)OCc3cc(=O)n4c(C)csc4n3)cc2)c1 | -1.1% | 0.1%
O=C(O)c1ccccc1NC(=O)N1c2ccccc2Sc2ccccc21 | -14.9% | -14.5%
CC(C)(C)OC(=O)N1CCC(c2c(C(=O)N3CCC(c4ccccc4)C3)cnn2-c2ccc(Cl)cc2)CC1 (stereo not drawn) | 2.4% | -3.1%
Nc1ccc(C(=O)OCC(=O)N2CCc3ccccc3C2)cc1[N+](=O)[O-] | 31.6µM* | -11.6%
O=C(COC(=O)Cc1ccc(S(=O)(=O)N2CCCCC2)s1)Nc1ccc2c(c1)OCO2 | 10µM* | -9.7%
O=C(N/N=C/c1ccncc1)c1cccc(NC(=O)c2ccccc2Cl)c1 | -1.3% | -0.8%
COc1cccc(NS(=O)(=O)c2ccc3[nH]cc(C(=O)NC4CCCCC4)c(=O)c3c2)c1 | -21.4% | -11.1%
Cn1cc(C(=O)O)c(=O)c2cc(S(=O)(=O)N3CCOCC3)ccc21 | 2.9% | 2.2%
Cc1ccc(NC(=O)c2nc(S(C)(=O)=O)ncc2N(Cc2ccccc2)Cc2ccco2)c(C)c1 | 0.2% | -4.1%
O=C(CSc1nc2ccccc2[nH]1)Nc1ccccc1F | -26.7% | -9.4%
FC(F)(F)c1ccc(C2[C@H]3CN(Cc4ccc(-c5ccccc5)cc4)[C@H](c4ccccc4)C34CC2(c2cccnc2)C4)cc1 (stereo partly drawn) | -6.4% | 7.0%
COC(=O)c1c(NC(=O)CN2C(=O)NC3(CCc4ccccc4C3)C2=O)sc2c1CCCCC2 (stereo not drawn) | 12.6µM* | -4.4%
Cc1ccc(-c2nc3c(C)cccn3c2Nc2ccccc2C)s1 | -9.8% | -9.2%
COc1cc2c(cc1OC)C(COc1ccc(F)cc1)N(C(=O)c1cccc(F)c1)CC2 (stereo not drawn) | 20.4% | -0.8%
Cc1ccc(S(=O)(=O)c2nnn(-c3ccc(F)c(Cl)c3)c2N)cc1 | -10.1% | 0.4%
Cc1nc(NC(=O)c2ccccc2)sc1-c1csc(Nc2ccc(Cl)cc2)n1 | 3.98µM* | 6.6%
SMILES | Cruzain noTriton | Cruzain Triton
CCc1ccc(NCc2cc3cc4c(cc3n(CC(=O)Nc3ccc(F)cc3)c2=O)OCCO4)cc1 | 20µM* | -7.9%
Nc1nc(-c2ccccc2)cs1 | 4.0% | -0.7%
COc1cc(NC(=S)NC(=O)c2cc(C)cc(C)c2)ccc1NC(=O)c1cccs1 | 15.8µM* | -4.0%
COc1ccc(C)cc1NC(=O)c1cnc2ccc(C)cn2c1=O | -3.3% | -0.4%
O=C(Nc1cccc(C(F)(F)F)c1)c1ccc2snnc2c1 | -11.5% | -3.7%
CSc1ccc(/C=C(/NC(=O)c2ccc(C)cc2)C(=O)Nc2cccc(C)c2)cc1 | 6.31µM* | -5.8%
Cc1cc(SCC(=O)N2CCC(c3noc4ccc(F)cc34)CC2)nc2ccccc12 | -13.4% | -1.8%
CCc1cccc(NC(=O)CSc2nc3c(c(=O)[nH]2)CCCC3)c1 | 25.1µM* | -1.4%
COc1ccc(N2CCN(S(=O)(=O)c3ccc(CC(C)C)cc3)CC2)cc1 | -7.5% | -2.2%
CCOC(=O)c1ccc(N2C(=O)c3n[nH]c(-c4cccs4)c3C2c2ccc(CC)cc2)cc1 (stereo not drawn) | 5.01µM* | -6.1%
CCc1ccc(NC(=O)CSc2nc(-c3ccccc3)no2)cc1 | 6.0% | -6.3%
CCCOc1ccc(/C=C/C(=O)Nc2ccc([N+](=O)[O-])cc2C)cc1OC | 5.9% | 7.6%
O=C(Nc1ccc(Cl)cc1)NC1CCCCC1 | -2.2% | -1.4%
CC1CCc2sc(NC(=S)NC(=O)c3ccccc3)c(C#N)c2C1 (stereo not drawn) | 25.1µM* | -5.9%
NC(=O)CSc1nc2ccccc2n1Cc1ccccc1 | -3.4% | -3.7%
COc1ccc(/C=C/C(=O)NC(=S)Nc2cc3oc4ccccc4c3cc2OC)cc1 | 2.51µM* | 0.9%
CS(=O)(=O)N1CCN(c2ccccc2NC(=O)c2ccc3ccccc3c2)CC1 | 20µM* | -4.6%
COc1ccc(/C=C/C(=O)c2ccc(Cl)cc2)c(OC)c1 | 0.6% | -6.1%
COCCn1c(SCC(=O)Nc2ccc3c(c2)OCCO3)nc2c(c1=O)SC(C)C2 (stereo not drawn) | -19.4% | -0.4%
Cn1ccnc1SCC(=O)c1cc2ccccc2o1 | 25.1µM* | -12.6%
Cc1cc(O)c(C(c2ccccc2Cl)N2CCN(c3ccccc3)CC2)c(=O)n1Cc1ccco1 (stereo not drawn) | ? | -1.0%
COc1ccccc1NC(=O)CSc1nc2nccnc2c(=O)n1CCc1c[nH]c2ccccc12 | 3.6% | -2.7%
Cc1cc(C)cc(NC(=O)CCn2cnc3ccccc3c2=O)c1 | -10.5% | -1.2%
CCCOc1ccc(/C=C/C(=O)Nc2ccc([N+](=O)[O-])cc2C)cc1 | 25.1µM* | 2.5%
CCC(=O)/C=C/C1C(C)=CCCC1(C)C (stereo not drawn) | -1.5% | 1.0%
SMILES | Cruzain noTriton | Cruzain Triton
CCCn1ccc2c(OCC(=O)NCc3ccc(C)cc3)cccc2c1=O | -10.6% | -3.8%
Cc1cc(=O)n(Cc2cccc(Cl)c2)c2c1c(C)nn2-c1ccccc1 | -7.5% | -0.5%
Cc1ccc(C(=O)NN2C(=O)/C(=C/c3cn(C)c4ccccc34)SC2=S)cc1 | 10µM* | 0.6%
CC(C)C(=O)Nc1sc2c(c1-c1nc3ccccc3[nH]1)CCCC2 | 20µM* | -1.0%
COc1ccc(C2C=C(c3ccccc3)Nc3nc(NC(=O)c4cccc([N+](=O)[O-])c4)nn32)cc1 (stereo not drawn) | -1.2% | -1.5%
CC(=O)C1=C(C)N(Cc2ccco2)C(=O)N[C@@H]1c1ccccc1 | -4.7% | 1.4%
Nc1c(C(=O)NCCc2ccccc2)nnn1CC(=O)Nc1ccc(Cl)cc1 | 25.1µM* | -0.7%
Cc1nc2ccc(S(=O)(=O)N(C)CC(=O)Nc3ccc(Br)c(C)c3)cc2s1 | -4.7% | -7.6%
CNS(=O)(=O)c1cccc(C(=O)OCc2csc(-c3ccccc3)n2)c1 | -2.8% | -6.6%
O=C(CSc1nnc(COc2ccc3c(c2)CCCC3)o1)Nc1ccc(F)cc1 | 25.1µM* | 2.2%
Cc1cc(C(=O)COc2ccc(C#N)cc2)c(C)n1-c1ccc2c(c1)OCO2 | 25.1µM* | -1.8%
COc1ccc(CC(=O)NCCc2sc(-c3cccc(F)c3)nc2C)cc1 | 4.3% | -3.7%
CC(N)=NCCCC(N)C(=O)O (stereo not drawn) | -6.2% | -8.3%
Cc1noc2ncnc(N3CCN(c4ccccc4F)CC3)c12 | 2.8% | -2.2%
